Assay results from ChEMBL document CHEMBL1961873, “Compounds: GSK PKIS; Assays: Nanosyn kinase panel” (2012).

Legend:
[1] = target: Sphingosine kinase 1 (Homo sapiens) (UniProt Q9NYA1); settings: at 1 µM;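 further: mean SPHK1 inhibition value reported from the GSK PKIS kinase panel screen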
[2] = target: T1, Sphingosine kinase 2 (Homo sapiens) (UniProt Q9NRA0); settings: at 0.1 µM
T1 sequence (whole entry): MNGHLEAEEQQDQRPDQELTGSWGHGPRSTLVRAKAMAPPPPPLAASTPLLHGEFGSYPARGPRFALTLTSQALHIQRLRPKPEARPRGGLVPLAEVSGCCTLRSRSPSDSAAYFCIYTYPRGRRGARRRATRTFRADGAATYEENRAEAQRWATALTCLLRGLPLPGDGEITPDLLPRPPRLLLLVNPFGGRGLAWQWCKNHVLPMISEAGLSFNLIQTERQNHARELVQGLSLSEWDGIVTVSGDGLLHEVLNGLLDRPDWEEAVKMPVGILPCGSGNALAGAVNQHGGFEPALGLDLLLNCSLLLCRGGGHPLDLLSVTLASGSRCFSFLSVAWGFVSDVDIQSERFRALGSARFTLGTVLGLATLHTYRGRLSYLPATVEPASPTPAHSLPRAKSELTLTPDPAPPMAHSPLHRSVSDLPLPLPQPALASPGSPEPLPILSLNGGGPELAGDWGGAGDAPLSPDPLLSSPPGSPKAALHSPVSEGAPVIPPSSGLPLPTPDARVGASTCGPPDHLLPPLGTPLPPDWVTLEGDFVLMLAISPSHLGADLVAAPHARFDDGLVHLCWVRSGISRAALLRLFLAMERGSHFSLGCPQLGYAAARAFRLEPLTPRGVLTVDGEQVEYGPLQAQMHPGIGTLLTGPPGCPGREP

[3] = target: T1, Sphingosine kinase 2 (Homo sapiens); settings: at 1 µM
[4] = target: Casein kinase II subunit alpha (Homo sapiens) (UniProt P68400); settings: at 0.1 µM
Chain of Casein kinase II subunit alpha (Homo sapiens) (P68400 whole entry, looked up): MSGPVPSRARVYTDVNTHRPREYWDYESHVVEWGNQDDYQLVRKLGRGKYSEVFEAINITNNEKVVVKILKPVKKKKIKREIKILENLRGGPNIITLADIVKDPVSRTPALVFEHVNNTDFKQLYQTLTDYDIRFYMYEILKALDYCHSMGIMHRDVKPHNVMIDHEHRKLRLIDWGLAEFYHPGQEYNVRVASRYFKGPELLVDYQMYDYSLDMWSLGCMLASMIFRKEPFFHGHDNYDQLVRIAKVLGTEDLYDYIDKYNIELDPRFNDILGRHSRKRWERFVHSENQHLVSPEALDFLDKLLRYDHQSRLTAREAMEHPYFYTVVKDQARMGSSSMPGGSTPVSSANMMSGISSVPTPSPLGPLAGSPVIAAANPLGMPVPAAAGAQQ

[5] = target: Casein kinase II subunit alpha (Homo sapiens) (UniProt P68400); settings: at 1 µM
[6] = target: T2, Inhibitor of nuclear factor kappa-B kinase subunit alpha (Homo sapiens) (UniProt O15111); settings: at 0.1 µM
T2 sequence (whole entry): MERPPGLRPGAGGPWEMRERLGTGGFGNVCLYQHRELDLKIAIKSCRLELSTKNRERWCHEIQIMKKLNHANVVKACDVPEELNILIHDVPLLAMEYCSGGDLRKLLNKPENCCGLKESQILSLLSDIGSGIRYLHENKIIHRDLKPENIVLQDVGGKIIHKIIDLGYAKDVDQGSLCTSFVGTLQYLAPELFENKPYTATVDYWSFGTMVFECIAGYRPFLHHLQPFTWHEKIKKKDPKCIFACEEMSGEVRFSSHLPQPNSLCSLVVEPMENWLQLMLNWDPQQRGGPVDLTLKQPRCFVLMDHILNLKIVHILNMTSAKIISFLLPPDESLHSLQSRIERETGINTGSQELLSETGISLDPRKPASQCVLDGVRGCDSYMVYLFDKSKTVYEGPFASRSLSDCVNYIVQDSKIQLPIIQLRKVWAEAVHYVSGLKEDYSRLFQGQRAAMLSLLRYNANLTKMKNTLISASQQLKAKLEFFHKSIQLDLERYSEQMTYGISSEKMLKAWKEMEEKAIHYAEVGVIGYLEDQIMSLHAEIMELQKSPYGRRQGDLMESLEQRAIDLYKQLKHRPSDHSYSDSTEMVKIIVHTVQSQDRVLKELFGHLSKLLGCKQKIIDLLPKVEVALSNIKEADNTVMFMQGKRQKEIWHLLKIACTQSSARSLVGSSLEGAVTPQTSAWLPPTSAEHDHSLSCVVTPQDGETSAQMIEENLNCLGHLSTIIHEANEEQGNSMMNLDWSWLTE

[7] = target: T2, Inhibitor of nuclear factor kappa-B kinase subunit alpha (Homo sapiens); settings: at 1 µM
[8] = target: T3, Inhibitor of nuclear factor kappa-B kinase subunit beta (Homo sapiens) (UniProt O14920); settings: at 0.1 µM
T3 sequence (whole entry): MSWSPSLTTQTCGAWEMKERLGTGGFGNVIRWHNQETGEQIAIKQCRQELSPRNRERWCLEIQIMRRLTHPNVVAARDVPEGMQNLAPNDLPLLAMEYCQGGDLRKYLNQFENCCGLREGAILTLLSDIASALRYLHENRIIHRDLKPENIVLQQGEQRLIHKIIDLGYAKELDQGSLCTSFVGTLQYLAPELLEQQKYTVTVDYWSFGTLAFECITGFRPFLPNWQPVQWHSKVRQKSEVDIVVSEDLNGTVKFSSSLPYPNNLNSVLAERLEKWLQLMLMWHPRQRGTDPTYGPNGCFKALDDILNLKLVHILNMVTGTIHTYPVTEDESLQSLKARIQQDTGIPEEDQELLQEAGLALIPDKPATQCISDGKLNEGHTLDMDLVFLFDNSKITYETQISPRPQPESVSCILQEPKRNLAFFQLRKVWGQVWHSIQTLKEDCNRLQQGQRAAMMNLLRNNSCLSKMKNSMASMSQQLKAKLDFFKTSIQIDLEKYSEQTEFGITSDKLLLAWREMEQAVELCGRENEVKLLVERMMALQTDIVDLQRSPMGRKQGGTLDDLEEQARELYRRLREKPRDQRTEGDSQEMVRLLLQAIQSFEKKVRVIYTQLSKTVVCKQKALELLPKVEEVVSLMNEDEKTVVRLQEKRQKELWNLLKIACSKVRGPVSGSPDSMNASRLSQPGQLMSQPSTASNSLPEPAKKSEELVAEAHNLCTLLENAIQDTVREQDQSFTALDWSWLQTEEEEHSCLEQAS

[9] = target: T3, Inhibitor of nuclear factor kappa-B kinase subunit beta (Homo sapiens); settings: at 1 µM
[10] = target: T4, Inhibitor of nuclear factor kappa-B kinase subunit epsilon (Homo sapiens) (UniProt Q14164); settings: at 0.1 µM;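 further: mean inhibition of IKKε reported, from the GSK PKIS dataset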
T4 sequence (whole entry): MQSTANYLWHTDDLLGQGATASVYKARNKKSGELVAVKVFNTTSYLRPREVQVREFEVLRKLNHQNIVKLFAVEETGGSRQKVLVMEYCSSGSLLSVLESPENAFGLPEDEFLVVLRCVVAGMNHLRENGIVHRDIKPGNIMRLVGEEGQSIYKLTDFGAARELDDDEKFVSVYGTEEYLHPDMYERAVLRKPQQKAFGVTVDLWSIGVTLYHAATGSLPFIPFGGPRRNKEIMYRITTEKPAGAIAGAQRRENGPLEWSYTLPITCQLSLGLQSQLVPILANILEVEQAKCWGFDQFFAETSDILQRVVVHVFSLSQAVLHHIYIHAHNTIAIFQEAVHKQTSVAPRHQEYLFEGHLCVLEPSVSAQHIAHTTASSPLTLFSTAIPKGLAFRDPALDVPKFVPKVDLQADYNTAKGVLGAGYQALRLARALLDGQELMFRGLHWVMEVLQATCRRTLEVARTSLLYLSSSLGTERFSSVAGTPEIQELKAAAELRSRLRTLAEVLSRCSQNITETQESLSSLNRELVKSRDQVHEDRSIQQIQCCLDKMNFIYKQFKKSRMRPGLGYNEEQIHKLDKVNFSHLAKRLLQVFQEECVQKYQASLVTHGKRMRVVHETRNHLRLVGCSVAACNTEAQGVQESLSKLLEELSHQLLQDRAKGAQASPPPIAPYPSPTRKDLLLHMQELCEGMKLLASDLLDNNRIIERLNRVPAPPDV

Chain of Sphingosine kinase 1 (Homo sapiens) (Q9NYA1 whole entry): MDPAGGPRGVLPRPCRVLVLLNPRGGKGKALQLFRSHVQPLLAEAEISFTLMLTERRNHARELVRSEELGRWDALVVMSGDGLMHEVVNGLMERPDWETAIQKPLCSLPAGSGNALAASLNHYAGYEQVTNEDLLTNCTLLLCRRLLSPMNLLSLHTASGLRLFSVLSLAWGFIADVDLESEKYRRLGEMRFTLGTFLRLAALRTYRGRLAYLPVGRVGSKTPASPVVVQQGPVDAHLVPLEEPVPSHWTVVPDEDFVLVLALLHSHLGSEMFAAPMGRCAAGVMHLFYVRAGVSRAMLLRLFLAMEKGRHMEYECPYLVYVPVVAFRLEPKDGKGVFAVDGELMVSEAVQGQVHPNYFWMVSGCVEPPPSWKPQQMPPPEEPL

CC1=C(C(=O)Nc2ccc3[nH]ncc3c2)C(c2ccc(F)cc2)NC(=O)N1 (stereo not given)
inhibition [1]: -2.09%
inhibition [2]: -0.06%
inhibition [3]: -0.16%
inhibition [4]: 1.87%
inhibition [5]: 0.86%
inhibition [6]: 0.45%
inhibition [7]: 7.79%
inhibition [8]: 1.68%
inhibition [9]: 1.73%
inhibition [10]: 1.7%
